Each structure is given as a SMILES string. Several values for one entry are separate records, joined by “and”; a condition that tells them apart may be missing. Identical values can stand only once. The panel holds about 83,000 compounds, 20% with a hit somewhere; the sample as a whole holds those more often.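 How to read the values: 0–100, growth inhibition (40 = 60% inhibited); 0, no net growth; -100 to 0, cell death (-40 = 40% of starting cells died; -100 = all dead).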 Values without a mark were called inactive. Activity calls are given as the source filed them. How the source made its calls: active means growth percent below 10; inactive means the rest.

This test concerns MDA-MB-468 breast. The experiment in a line: NCI-60 one-dose screen, 48 h (100 = growth as untreated, 0 = no growth, -100 = all killed). The note with it: 10 µM unless noted.
In the case of `S=c1[nH]c2cc(Cl)ccc2o1`, the growth was 99%.

With `Clc1ccc(-c2cn3cc(Cc4ccc(Cl)c(Cl)c4)sc3n2)cc1`, the growth is 80.5%.

For `CN1CCN(Cc2ccc(NC(=O)c3cncc(C#Cc4cnc(N)c5ccc(F)cc45)c3)cc2C(F)(F)F)CC1`, the growth is -34.4% (active).

As to `Cc1nnc(NC(=O)c2nc(S(=O)(=O)Cc3ccc(F)cc3)ncc2Cl)s1`, the growth was -15.1% (active).

On to `C#CCOc1ccc(/C=N\Nc2nc(-c3ccc(C)cc3)cs2)cc1OC`, for which the growth was 70.7%.

On to `CN(C)CCCn1c2c(c3cc(-c4ccco4)ccc3c1=O)C(=O)c1ccccc1-2`, for which the growth is 40.2%.

As for `CC1(C(N)=O)CCC(C(=O)O)C1(C)C` (stereo not given), the growth was 99.2%.

Turning to `N[C@@H](Cc1cn(-c2ccnc3ccccc23)nn1)C(=O)O`, the growth was 108%.

As for `Cn1c(=O)c2[nH]c(C3CC=CCC3)nc2n(C)c1=O` (stereo not given), the growth was 107%.

On to `CCOC(=O)c1ccc(NC(=O)CCCN(CC)CC)cc1`, for which the growth was 115%.

On to `O=C(Nc1nc2ccc(C(F)(F)F)cc2s1)c1cc(Cl)ccc1O`, for which the growth is -1.49% (active).

Regarding `COc1cccc2c(=O)c3c(sc12)c(NCCCN)nc1ccccc13`, the growth was -8% (active).

As to `Cc1cc(N2CCCCC2)nc(N(CCCNc2ccnc3cc(Cl)ccc23)Cc2ccco2)n1`, the growth was 6.73% (active).

On to `CC(=O)Nc1nc(C)c(C(=O)N/N=C/c2cccs2)s1`, for which the growth was 98.8%.

On to `NNC(=S)N1N=C(c2cc3ccccc3o2)CC1c1c[nH]c2ccccc12` (stereo not given), for which the growth is 15.3%.

Turning to `C#CC(=O)/C=C/CCCCCCC#CC(=O)CCC(=O)C#CCCCCCC/C=C/C(=O)C#C`, the growth was -10% (active).

Take `COc1cc2oc(-c3ccc(O)cc3)cc(=O)c2c(O)c1I`: the growth is 105%.

Regarding `Nc1ccccc1Nc1ccccc1`, the growth is 120% and 118%.

Turning to `COC1CCC(N2C(=O)CNc3ncc(-c4ccc(C(C)(C)O)nc4)nc32)CC1` (stereo not given), the growth was -25.2% (active).

With `COC(=O)c1c2c(c[n+]([O-])c1C)C(=O)C=CC2=O`, the growth was -17.2% (active).

Turning to `CS(=O)(=O)c1ccc(-n2cc(/C=N/O)c(-c3ccccc3)n2)cc1`, the growth is 35%.

For the molecule `Cc1ccc(-c2nnc(SCc3ccc(O)c4ncccc34)n2-c2ccccc2)cc1`, the growth is 9.08% (active).

In the case of `Oc1nc(NCc2ccccc2)sc1/C=C1\C=Nc2ncccc21`, the growth was 58.4%.

In the case of `Cc1c(C)n(CC(O)CNC2CCCCC2C)c2ccccc12` (stereo not given), the growth was -33.8% (active).

Turning to `COc1cc2[nH]c(C(=O)c3cc(OC)c(OC)c(OC)c3)c(N)c2cc1C#CCO`, the growth was 25.6%.

Consider `CCN1CCN(c2ccc(Nc3cc(-c4cccnc4Nc4c(Cl)c(OC)cc(OC)c4Cl)ncn3)cc2)CC1`, for which the growth was 89.6%.

As for `O=C(O)c1ccc(CO)o1`, the growth was 103%.

Consider `COc1ccc(-c2nn(-c3cccc(NC(=O)Nc4cc(C(F)(F)F)cc(C(F)(F)F)c4)c3)cc2-c2ccncc2)cc1Cl`, for which the growth was 17.7%.

`O=[N+]([O-])c1cc2c(ccc3occc32)o1`: the growth was -8.85% (active).

For the molecule `CCCCCCCCCCCCNC(=S)N/N=C/c1ccccc1O`, the growth was 53.1%.

For `CS(=O)(=O)c1ccc(-c2cc(-c3nnc(SCC(=O)Nc4ccc(C(=O)/C=C/c5ccc(Cl)cc5)cc4)n3-c3ccccc3)c3ccccc3n2)cc1`, the growth was 93.2%.

On to `CN(C)CCCC1(c2ccc(F)cc2)OCc2cc(-c3cccc4[nH]ccc34)ccc21` (stereo not given), for which the growth was -34.5% (active).

Take `Clc1ccc(Nc2scc3[n+]2CCC3)cc1`: the growth was 86.3%.

`C#C[C@]1(O)CC[C@H]2[C@@H]3CC=C4c5sc(-c6ccc7c(c6)OCO7)nc5CC[C@]4(C)[C@H]3CC[C@@]21C`: the growth was 51.5%.

As for `Cc1cc(N2CCCCC2)nc(N(CCNc2ccnc3cc(Cl)ccc23)Cc2ccco2)n1`, the growth was -0.362% (active).

`COc1ccc2c(c1)C(=O)c1c-2c(=O)n(CCCN(C)C)c2cc(OC)c(OC)cc12`: the growth is 44.5%.

For `CC1NC(=S)NC(=O)/C1=C/c1cc(=O)oc2c1ccc1ccccc12` (stereo not given), the growth was 103%.

As for `COc1ccc(-c2cn[nH]c2-c2ccc(OC)c(O)c2)cc1`, the growth is 47.1%.

Regarding `Nc1ccccc1SC1CC(=O)N(c2ccc(I)cc2)C1=O` (stereo not given), the growth was 121%.

On to `O=C(/C=C/c1ccc([N+](=O)[O-])o1)NNC(=O)c1cc2ccccc2cc1O`, for which the growth was 6.09% (active).

For the origin of these results see PubChem BioAssay (NCI).
